# Among all 48,000 compounds or so, about 13,000 (27%) showed an effect of 50% or more. The list shows a part of the results.
# System: Wolbachia pipientis
# Assay: Anti-Wolbachia Cell-Based Screen
# Type: functional
# Parameters: scale not given: in the data most compounds retested in dose-response had high values
# Conditions: 5 µM
row,Compound,Percent Effect
1,C[C@@H]1CN(S(C)(=O)=O)C[C@]12CCN(Cc1cccnc1)C2=O.O=C(O)C(F)(F)F,104.4%
2,CCN(Cc1cccc(-c2ccncc2)c1)S(N)(=O)=O,-1.235%
3,CCn1nc(CC(C)C)cc1C(=O)N1CCC(n2cnnc2)CC1,19.79%
4,O=C(CCN1C(=O)CCC1=O)Nc1ccc(Cl)cc1,9.29%
5,COc1cccc(-n2c(C)cc(C(=O)O)c2C)c1,1.282%
6,CCn1nc(C(=O)N2CCCC(n3cncn3)C2)ccc1=O (stereo unspecified),-5.268%
7,COCCCN(C)c1ncccc1I,0.1394%
8,CCN1CC(CN(C)Cc2nc(-c3ccc(F)cc3)oc2C)CC1=O (stereo unspecified),117.1%
9,Cc1nc(N(C)Cc2cccc(O)c2)nc2cc(S(C)(=O)=O)ccc12,-16.37%
10,CN1CCN(C(=O)c2n[nH]c3c2CCN(Cc2nccs2)C3)CC1,-5.603%
11,CC1(c2ccccc2)CCC(=O)N(CC2(N3CCOCC3)CCCC2)C1 (stereo unspecified),-0.1352%
12,CC(C)(C)c1n[nH]c(C2CN(C(=O)c3ccsc3)CCO2)n1 (stereo unspecified),-3.296%
13,CN(C)C(=O)N1CCc2onc(C(=O)Nc3cccnc3)c2C1.O=C(O)C(F)(F)F,-32.01%
14,Oc1c(F)cc(CNc2cccc(-c3nnc[nH]3)c2)cc1F,3.752%
15,NC(=O)c1cnn2c(C3CCCN(C4CCOCC4)C3)ccnc12 (stereo unspecified),143.8%
16,CC(C)CNC(=O)C1=NOC2(CCN(Cc3ccc(C(C)C)cc3)C2)C1 (stereo unspecified),105.9%
17,CCOC[C@]12COC[C@H]1CN(Cc1ccc(F)c(F)c1)C2.O=C(O)C(F)(F)F,108.4%
18,COc1cc(NC(=O)N(C)CC2CC2)ncn1,-6.401%
19,COc1cc(C)ccc1OCCN1CC[C@@]2(O)CCNC[C@H]2C1,28.12%
20,CNC(=O)c1cccc(CNC(C)c2cc(C)ccc2OC(F)F)c1 (stereo unspecified),2.562%
21,Cc1cc(C(=O)NCc2cccs2)c2c(C3CCCN3)noc2n1 (stereo unspecified),99.02%
22,O=C(c1cccnc1N1CCOCC1)N1CCCC1Cn1cccn1 (stereo unspecified),1.919%

row,Compound,Percent Effect
1,CC(O)CN1CCC(CNCc2ccccc2OC(F)(F)F)CC1 (stereo unspecified),-2.479%
2,CCNC(=O)NCc1cnn(-c2ccc(F)cc2F)c1,-2.386%
3,CC(NC(=O)COCC(F)(F)F)c1nnc2n1CCCCC2 (stereo unspecified),88.58%
4,CC(=O)N(C)C1CCN(C(=O)NCC(C)Cc2cccs2)CC1 (stereo unspecified),8.983%
5,c1ccc(COC2CCN(c3cncc(-n4cccn4)n3)CC2)cc1,1.342%
6,Oc1cccc(CN2C[C@H]3CC[C@@H]2CN(Cc2ccc(F)cc2)C3)c1,7.382%
7,CCNC(=O)C1CCCN(c2ccc(C#N)cc2C(F)(F)F)C1 (stereo unspecified),-8.319%
8,COc1cc(F)ccc1NC(=O)NCCNC(=O)OC(C)(C)C,3.046%
9,CC(=O)c1cccc(OCCCC(=O)N(C)Cc2cscn2)c1,4.484%
10,Cc1nc(NC(=O)CCOCC(F)(F)F)ccc1Br,7.301%
11,CN(C)C(=O)Cn1ccc2cc(NC(=O)N3CCSCC3)ccc21,-2.006%
12,CC(C)N1[C@H](Cn2cncn2)C[C@@H]2CN(Cc3cccs3)CC[C@@H]21.O=C(O)C(F)(F)F,3.978%
13,Cc1ccc2c(c1)OC(C)(C)CC2NC(=O)C1CCN(C)CC1 (stereo unspecified),-0.1155%
14,CCc1noc(C)c1C(=O)N1CCC2(CCCN(CC(C)(C)C)C2=O)C1 (stereo unspecified),101.6%
15,COCCC1(CO)CCCN(Cc2ccncc2)C1 (stereo unspecified),-9.658%
16,O=C(NC1CC1)N1Cc2[nH]nc(COCC3CC3)c2C1,-7.793%
17,CCn1ncc2c1CN(CCc1cccc(Cl)c1)CC2COC.O=C(O)C(F)(F)F.O=C(O)C(F)(F)F (stereo unspecified),128.6%
18,CC(=O)NCC(=O)N1CCc2c(CNc3ncccn3)cncc2C1.Cl,-3.566%
19,Cc1cc(NC(=O)NCc2ccccn2)n(C)n1,11.39%
20,O=C(NCC1CC1)Nc1cccc(N2CCN(CC3CC3)CC2)c1,0.3476%
21,CC(=O)c1cccc(NC(=O)CN2CCCCC2C)c1 (stereo unspecified),-9.973%
22,Cl.Cl.Clc1cccc(C[C@@H]2NCCC[C@@H]2Nc2ccccc2)c1,167.6%

row,Compound,Percent Effect
1,COc1ccc(-c2nc3c([nH]2)CCNC3C(=O)O)c2ccccc12 (stereo unspecified),-1.412%
2,CCc1ccc(C(=O)NCc2cccc(S(=O)(=O)NC)c2)o1,104.9%
3,Cc1nc(C)n(CC2CCCN2Cc2cc(C)on2)n1 (stereo unspecified),-8.278%
4,O=C(C1CCOC1)N1Cc2ccccc2OC2(CCOCC2)C1 (stereo unspecified),110.4%
5,CCn1cnnc1CNC(=O)N1CCN(c2ccccc2OC)CC1,95.25%
6,Cc1cnn(C2CCCN(C(=O)c3ccc(N(C)C)nn3)C2)c1 (stereo unspecified),-2.152%
7,Cc1nc(C)n(CC2CN(CCC(=O)N3CCCCC3)CCO2)n1 (stereo unspecified),110.4%
8,CCc1[nH]ncc1C(=O)N1CCCC(n2nc(C)nc2C)C1 (stereo unspecified),-3.385%
9,O=C(NC1CC2(CCN(CCO)CC2)c2ccccc21)c1ccncc1.O=C(O)C(F)(F)F.O=C(O)C(F)(F)F (stereo unspecified),-8.101%
10,CCOc1cc(NC(=O)NCCn2cnnc2CC)ccc1C,-0.5638%
11,Cc1cnn(C2CCCN(C(=O)COc3ccc(C(N)=O)cc3)C2)c1 (stereo unspecified),-8.397%
12,CN(CCN1CCOCC1)S(=O)(=O)CC1CCCC1,-5.333%
13,O=C1CCC2(CCOC2)CN1Cc1ccc2nsnc2c1 (stereo unspecified),-12.42%
14,CN(c1ccncn1)C1CC2(CCN(C(=O)c3cncs3)C2)C1 (stereo unspecified),101.7%
15,Nc1ncccc1C(=O)NCc1cccc(Br)c1,158%
16,Cc1cc2nc(CO[C@H]3CN(C(=O)C4CC4)C[C@H]3F)[nH]c2cc1C,14.86%
17,COc1ccc(-n2ccc(C(=O)N3CCN(C)CC3C)n2)cc1 (stereo unspecified),-4.695%
18,CCS(=O)(=O)N1C[C@H]2CN(Cc3cccc(F)c3)C(=O)[C@H]2C1,106.4%
19,CCN1CCC2(CN(C(C)=O)CC23CCN(C(=O)N(C)C)CC3)C1=O (stereo unspecified),-7.709%
20,CCn1c(C)nnc1CN(C)C1CCN(CCCSC)C1 (stereo unspecified),119.6%
21,COc1cccc([C@H]2CN(CCCS(=O)(=O)N(C)C)C[C@@H]2N)c1,-12.77%
22,O=C(NC[C@H]1OC[C@@H](NC2CCC(F)(F)CC2)[C@@H]1O)C1CC1,-11.71%

# Source: ChEMBL document CHEMBL3988442, “University of Dundee, Small-Polar-MMV Screening Library” (2021)
